TMEM16A inh: TMEM16A chloride channel inhibitors, primary screen, cell-based, HTS; Anoctamin-1 (Mus musculus), Q8BHY3; HEK293 TMEM16A/YFP iodide influx fluorescence, ionomycin; normalized B-score (activity score, 25-100; higher = stronger inhibition) at 10 µM; 1.2% of 310,000 active; AID 588511, 2011;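 active = ratio plate-corrected score three or more library SD toward inhibition, starting fluorescence score within five deviations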;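 note: score derived from kinetic fluorescence span divided by baseline fluorescence per well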
TMEM16A act: TMEM16A chloride channel activators or potentiators, primary screen, cell-based, HTS; Anoctamin-1 (Mus musculus), Q8BHY3; HEK293 TMEM16A/YFP-H148Q/I152L, iodide quench fluorescence; active compounds read low; B-score at 10 µM; 0.3% of 340,000 active; AID 623877, 2012;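 active = fluorescence-ratio B-score plate-corrected deviation score at least 3 library SD below zero, with starting fluorescence score within 5 deviations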;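 note: channel opened by trigger with iodide after compound preincubation; score built on the fluorescence ratio of max minus min over baseline; more negative score means more quench and so TMEM16A activation or potentiation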
CRFR2-BP antag: antagonists of CRF-BP/CRF-R2 complex, primary screen, cell-based, HEK293, calcium dye fluorescence, uHTS. CRF-induced calcium fluorescence. inhibition, % at 11.8 µM. 0.59% of 350,000 active. AID 588475, 2011;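 active = inhibition of the ligand-induced calcium signal above about 50% at the single tested concentration, limit read from the data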
CRFBP-R2 agonist: agonists of CRF-BP/CRF-R2 complex, primary screen, cell-based, HEK293, calcium dye fluorescence, uHTS; CRF-binding protein / CRF receptor 2 complex (human); calcium dye fluorescence (FLIPR); percent of saturating CRF peptide response; activation, % at 13.2 µM; 0.46% of 350,000 active; AID 588473, 2011;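 active = activation of at least 50%, plus an integration ratio under a set limit after plate pattern correction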
cardiac RTF act: cardiac RTF calcium sensitivity activators, primary screen, biochemical, IANBD-TnC fluorescence, EC20 calcium; IANBD-labeled TnC RTF fluorescence at EC20 calcium; 0% EC20 calcium, 100% full calcium; 0.24% of 340,000 active; activation, % at 7.2 µM; Troponin I, cardiac muscle (Homo sapiens) + Troponin T, cardiac muscle (Homo sapiens) + …;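 active = activation above the mean over all tested compounds plus 3 SD, cut at about 30% in these data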;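 note: rise in fluorescence read as greater calcium sensitivity of cardiac thin filaments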
Cardiac RTF inh: cardiac RTF calcium sensitivity inhibitors, primary screen, biochemical, IANBD-TnC fluorescence, EC70 calcium; 0.12% of 340,000 active; Troponin I, cardiac muscle (Homo sapiens) + Troponin T, cardiac muscle (Homo sapiens) + …; IANBD-labeled cardiac RTF, Ca2+ fluorescence; inhibition, % at 7.15 µM;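 active = inhibition above the mean inhibition of all tested compounds plus 3 SD, cut at about 17% in these data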;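 note: assay run at fixed EC70 calcium of 1.6 mM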
Of the large screens only hits and unclear results are named; the others gave an inactive call. A selection: hits, their analogues and other compounds. The true share with any hit is near 2.4%.

CC(C)(C)OC(=O)NCCCCCc1nnc(SCC(=O)Nc2cccc(Cl)c2)o1	TMEM16A inh 100
Cc1ccc(NC(=O)O/N=C/c2ccc(F)cc2)cc1	cardiac RTF act 37
COc1ccc(-c2cccc(NS(=O)(=O)c3cccc([N+](=O)[O-])c3)c2)nn1	CRFR2-BP antag 58
COc1ccc(Cn2nnnc2C(C(C)C)N(Cc2ccco2)Cc2cccs2)cc1 (stereo not drawn)	none
Cc1ccccc1OCC(=O)NCc1ccccc1	none
COc1cc(-c2noc(C)c2-c2ccc(N(C)C)nc2)cc(OC)c1OC	CRFBP-R2 agonist 53
Cc1c(C(=O)Nc2ccc(F)cc2)cn2c(nc3ccccc32)c1C#N	none
CCNc1nc(NCC)n2c(SCc3ccc(F)cc3)nnc2n1	CRFR2-BP antag 51
C#CCOCCOCCOCCNc1nc(N2CCN(C(=O)[C@H](CCC(=O)O)n3cc([C@@H](N)CC(N)=O)nn3)CC2)nc(N2CCN(C(=O)[C@H](CCC(=O)O)n3cc([C@@H](N)CC(N)=O)nn3)CC2)n1	none (no result: TMEM16A inh, TMEM16A act)
CC(O)(CS(=O)(=O)Cc1ccc(Cl)cc1)C(=O)Nc1cccc(C(F)(F)F)c1 (stereo not drawn)	none
Cn1c(=O)c2ccccc2n(CC(=O)NCCC2=CCCCC2)c1=O	none
Cc1nccc(-c2cccc(NC(=O)Nc3ccc(Cl)cc3)c2)n1	none
CCCN(C(=O)CSc1n[nH]c(-c2ccc(OC)cc2)n1)c1c(N)n(Cc2ccccc2)c(=O)[nH]c1=O	CRFR2-BP antag 59
CC(C)(C)NC(=O)C(c1ccccc1)N(Cc1ccco1)C(=O)c1csnn1 (stereo not drawn)	none
Cc1ccc(CN2CC(=O)N3[C@H]4c5cc(Cl)ccc5OC[C@@H]4[C@H](c4ccccc4)[C@]3(C)C2=O)cc1	CRFR2-BP antag 72 (no result: TMEM16A inh)
C#CCN1C(=O)S/C(=C/C=C/c2ccc(N(C)C)cc2)C1=O	CRFBP-R2 agonist 85
CCCN1CCc2c(sc(NC(=S)NC(=O)c3ccccc3)c2C#N)C1	TMEM16A act -5.4, CRFBP-R2 agonist 148, cardiac RTF act 31
COc1cc(/C=C2/SC(=S)N(CC3CCCO3)C2=O)ccc1O (stereo not drawn)	CRFBP-R2 agonist 151
CCOC(=O)C1CCCN(C2=NC(=O)/C(=C/c3ccc(OC)cc3)S2)C1 (stereo not drawn)	none
O=C(C(Cc1ccccc1)n1cccc1)N1CCN(c2cccc(Cl)c2)CC1 (stereo not drawn)	none
O=C1CN(C(=O)CSc2nc3ccccc3n2CCc2ccccc2)c2ccccc2N1	none
S=C(NCCc1ccccc1)Nc1c(Cl)cccc1Cl	none
CCCCc1ncc(CN2CCC(CC3CCCCO3)(C(=O)OCC)CC2)[nH]1 (stereo not drawn)	none
CN(Cc1ccccc1)C(=O)N1CCOCC1	none
O=C(Nc1ccc(C(=O)N2CCCC2)cc1)c1ccccc1F	CRFR2-BP antag 66
O=C(ON=C1CCN(c2ccc([N+](=O)[O-])cc2)CC1)c1ccccc1	CRFR2-BP antag 64
O=c1ccn([C@@H]2O[C@H](CNS(=O)(=O)C3CC3)[C@@H](O)[C@H]2O)c(=O)[nH]1	none (no result: TMEM16A inh, TMEM16A act)
O=C(CN1C(=O)NC(Cc2ccccc2)C1=O)Nc1ccccc1OC(F)F (stereo not drawn)	none
Cc1cc(C)nc(SCCCNCc2ccc(Br)cc2)n1	cardiac RTF act 32
CC(=O)Nc1sc2c(c1-c1nc3ccccc3s1)CN(C(C)C)CC2	CRFBP-R2 agonist 94 (no result: TMEM16A inh)
O=C(CCc1ccccc1)NNC(=S)NC(=O)c1ccccc1	CRFBP-R2 agonist 80
COc1cc(/C=C/C(=O)NC(=O)c2ccccc2O)ccc1O	none
Cc1cccc(NS(=O)(=O)c2nnc(NC(=O)c3ccc(Cl)cc3)s2)c1	none

Source: PubChem
